About 440 (0.52%) of roughly 85,000 compounds showed an effect of 50% or more. The full list was thinned out, with strong results kept by preference.
Experiment: In vitro enzyme assay to detect hydrolysis of chlorophenol red-beta-D-[…] directly proportional to the number of Toxoplasma stably expressing beta-galactosidase
Type: functional, organism-based, Toxoplasma gondii
Set-up: scale not given: in the data most compounds retested in dose-response had high values

| SMILES | Percent Effect (50 µM) [%] | Percent Effect (10 µM) [%] |
| --- | --- | --- |
| Cn1ncc2c(N3CCC3)nc(-c3ccncc3)nc21 | – | -3.528 |
| CCCn1ncc(-c2ccnc(NC3CCSC3)n2)c1C (stereo unspecified) | – | 16.2 |
| Cc1cc(C(=O)Nc2cccc(C[S+](C)[O-])c2)on1 (stereo unspecified) | 98.42 | – |
| CCC(C)Oc1ccc(CNCCNS(C)(=O)=O)cc1Cl (stereo unspecified) | – | 19.69 |
| CCc1ccc(CN(CCCn2ccnc2)Cc2ccc(C)s2)o1.O=C(O)CC(O)(CC(=O)O)C(=O)O | – | 5.317 |
| COc1c(C(=O)NCc2cccnc2)nnn1Cc1ccc(C)cc1 | – | 3.825 |
| CCn1cc(-c2cc(C(F)(F)F)nc(NC3CCCC3)n2)c(C)n1 | – | 70.55 |
| O[C@@H]1CN(c2cnc3ccccc3n2)CC[C@H]1c1ccc2c(c1)OCO2 | – | 20.57 |
| CNc1ncc2c(n1)CN(C1CC(C)(C)NC(C)(C)C1)C2=O | – | -1.01 |
| CC(C)(CO)NCC(O)c1cccc(F)c1 (stereo unspecified) | 95.56 | – |
| CN1CCc2[nH]nc(C(=O)N3CCC4(CCCO4)CC3)c2C1 | – | 1.903 |
| O=C(CN1CCNCC1)NCCSc1ccc(Cl)cc1 | 4.461 | – |
| COC(=O)CC(NC(=O)c1cc(C)n[nH]1)C1CC1 (stereo unspecified) | 5.421 | – |
| NCC(CO)Cc1ccc(F)c(F)c1 (stereo unspecified) | 20.05 | – |
| CN(C)c1cc(CNC(=O)c2ccncc2)ccn1 | -1.688 | – |
| CCCn1c(NCCc2ccccc2)nc2c(C)nn(C)c2c1=O | – | 74.28 |
| Cc1nn(C)cc1-c1cc(C(F)(F)F)nc(NC2CCN(C)CC2)n1 | – | 3.167 |
| Cc1cnc(NCC(O)CN2CCCCC2)nc1 (stereo unspecified) | -5.965 | – |
| Oc1cccc(-c2cc(C3CCN(Cc4cncnc4)C3)ccn2)c1 (stereo unspecified) | – | 0.5564 |
| COc1cc2cc(C(=O)N[C@@H](C)C(=O)O)n(C)c2c(OC)c1OC | – | -3.586 |
| Cc1cc(F)cc(C(=O)N(C)C(C)CN)c1 (stereo unspecified) | -5.582 | – |
| NC(=O)CN(CCCO)Cc1ccccc1 | -1.308 | – |
| NC(=O)CCSc1nc2ncccn2n1 | -6.184 | – |
| NC(=O)CN1CCCN(C(=O)c2sccc2Br)CC1 | 2.336 | – |

| SMILES | Percent Effect (50 µM) [%] | Percent Effect (10 µM) [%] |
| --- | --- | --- |
| O=C(N1CCCC(n2cncn2)C1)C1(c2cccc(F)c2)CC1 (stereo unspecified) | – | -9.535 |
| O=C(CN1CCCC1c1noc(C2CC2)n1)NCCc1ccsc1 (stereo unspecified) | – | 19.94 |
| CCN1CCN(Cc2c(-c3ccco3)[nH]c3ncccc23)CC1 | – | -25.08 |
| Cn1ncnc1CCNc1cc(C2CC(N)C2)ncn1 (stereo unspecified) | 22.67 | – |
| CN(CCC#N)CC1CCN(CCO)CC1 | -6.076 | – |
| CN(Cc1ccccc1)C1(C(=O)O)Cc2ccccc2C1 | – | -0.5507 |
| CC1c2ncc(COc3cccnc3)n2CCN1C(=O)Cc1ccco1.O=C(O)C(F)(F)F (stereo unspecified) | – | -0.5977 |
| CCCc1ccc(C(=O)N[C@@H]2CCOC[C@H]2O)cc1 | 64 | – |
| CC(C(N)=O)N1CCN(C(=O)c2ccc(Br)cc2)CC1 (stereo unspecified) | 3.88 | – |
| CC(C)C(=O)Nc1cc(C(C)(C)C)nn1-c1ccccn1 | – | -3.105 |
| COc1ccc(S(=O)(=O)N2C[C@H]3CNC[C@@H](C2)O3)cc1 | -2.543 | – |
| Cn1nc2c(cc1=O)CN(c1ncnc3ccsc13)CC2 | – | 82.27 |
| CCc1nc(Nc2ccc(C(=O)NC)cc2)c2c(n1)c(C)nn2CC | – | 64.18 |
| O=C(c1cnn(-c2ccccc2)c1)N1CCCCC1 | -4.798 | – |
| NCc1cccc(CN2CCCC2)c1 | 60.68 | – |
| NC(=O)C1CCN(CCOc2ccccc2F)CC1 | -5.356 | – |
| NCc1cccc(OCC(F)F)c1 | -2.735 | – |
| CC(=O)Nc1ncc(S(=O)(=O)Nc2ccccc2F)s1 | – | 61.48 |
| CC(=O)Nc1nc(-c2ccccc2)c[nH]1 | – | -10.01 |
| CCS(=O)(=O)NCCNCc1ccc(Cl)cc1F | -9.661 | – |
| CC1c2ncc(COc3cccnc3)n2CCN1C(=O)C1=CCCC1.O=C(O)C(F)(F)F (stereo unspecified) | – | 10.52 |
| O=C(c1ccc(COc2ccc(Cl)cc2)o1)N1N=CCC1(O)C(F)(F)F (stereo unspecified) | – | 95.68 |
| COCCCOc1cc(C)ccc1CN | -20.96 | – |
| Cc1[nH]/c(=N\C(=O)c2csc(NC3CCCC3)n2)sc1C | – | 89.34 |

| SMILES | Percent Effect (50 µM) [%] | Percent Effect (10 µM) [%] |
| --- | --- | --- |
| COc1cc(Br)ccc1CCCNC(=O)C(C)O (stereo unspecified) | 0.2477 | – |
| N#Cc1ccnc(SCC(=O)Nc2ccncc2)c1 | 98.13 | – |
| CNC1CCN(Cc2ncc(C)c(OC)c2C)CC1 | 36.04 | – |
| NCC(O)c1cccc2ccccc12 (stereo unspecified) | 36.71 | – |
| COCCNC(=O)c1cn(CC2CCCNC2)nn1 (stereo unspecified) | -4.648 | – |
| CN(C)Cc1nnc(-c2ccccc2)o1 | 4.493 | – |
| Cc1cc(C)nc(NC(=O)c2ccncc2)c1 | 31.27 | – |
| CCNC(=O)N1CCNCC1 | 13.83 | – |
| NCc1ccc(N)nc1 | -3.539 | – |
| CN1Cc2cc(O)ccc2C1=O | 4.771 | – |
| CNC(=O)CN1CCC(NC(=O)c2cccs2)CC1 | -6.649 | – |
| CC(=O)NCCCS(=O)(=O)c1ccc(C)cn1 | -5.9 | – |
| Cc1ccc(C(=O)Nc2nc(C)no2)cc1 | – | 2.71 |
| O=C(CN1CCNCC1)c1ccccc1Cl | -6.338 | – |
| COCCOCCCNC(=O)c1cn2cc(C)nc2s1 | 5.507 | – |
| O=C(NCc1ccc2c(c1)OCO2)n1ccnc1 | 96.82 | – |
| CCn1nc(C)c2nc(C)nc(NCCc3ccccc3)c21 | – | 19.6 |
| CN(C)C(=O)c1ccc(Oc2ncccn2)cc1 | -3.725 | – |
| CNc1ncc2c(n1)CN(CCc1ccc(F)cc1)C2=O | – | -13.73 |
| CC(=O)Nc1ncc(S(=O)(=O)N2CCC(C)CC2)s1 | – | -14.89 |
| CCC1=NC(SCC(=O)c2ccc(Cl)cc2)c2cc(CC)sc2N1 (stereo unspecified) | – | 23.77 |
| Cc1ccc(C(=O)Nc2c(C(=O)N(C)C)nn(C)c2C)cc1 | – | 18.52 |
| OCCNc1nccc(-c2c[nH]nc2-c2ccco2)n1 | – | 54.25 |
| CC(CO)(CO)NC(=O)Nc1cc(Br)ccc1F | 12.92 | – |

| SMILES | Percent Effect (50 µM) [%] | Percent Effect (10 µM) [%] |
| --- | --- | --- |
| O=S(=O)(NCC1(O)CCOc2ccccc21)c1ccc(Br)s1 (stereo unspecified) | – | 53.2 |
| Cc1c(Cl)c(C(=O)N2CCCCC2)nn1C | 24.41 | – |
| c1cc(SCCOCC2CCCO2)ccn1 (stereo unspecified) | 73.14 | – |
| CCc1nccn1CCCNC(=O)Cc1nonc1C | 3.782 | – |
| c1ccc(-c2nn3c(CN4CCOCC4)nnc3s2)nc1 | – | 71.31 |
| Cc1noc(C)c1CN1CCCC(CS(C)(=O)=O)C1 (stereo unspecified) | -9.047 | – |
| NCC1CCCN(c2ncccn2)C1 (stereo unspecified) | 3.495 | – |
| CN(C)S(=O)(=O)NC(c1ccccc1)c1ccccc1 | 10.19 | – |
| Cc1cc(=O)cc(C(=O)NCCCc2ccncc2)o1 | 15.6 | – |
| Nc1ncccc1CN1CCN(C2CCOCC2)CC1 | 4.597 | – |
| COCc1ccccc1C(=O)N1CCCC(c2cc(C)[nH]n2)C1 (stereo unspecified) | – | -0.6285 |
| Cn1nnc2c1C(COCC1CC1)CN(C(=O)Cc1cccs1)C2 (stereo unspecified) | – | 56.28 |
| CNC(=O)Cc1noc(CCc2cccc(F)c2)n1 | -4.248 | – |
| CCCOc1ccc(Cl)cc1CNc1ncnc2oc(C)nc12 | – | 57.15 |
| CC1(c2ccncc2)NC(=O)c2ccccc2N1 (stereo unspecified) | 11.28 | – |
| CC(C)CNc1nc(C(=O)/N=c2\[nH]nc(C(C)(C)C)s2)cs1 | – | 0.3064 |
| COCC(=O)N1CCN(c2ncnc3cccc(F)c23)CC1 | – | -5.192 |
| Cc1cccc(C(=O)N2C[C@@H](OCc3ccncc3)[C@@H]3OCCC[C@@H]32)n1.O=C(O)C(F)(F)F.O=C(O)C(F)(F)F | – | -3.452 |
| O=C(O)C1CCCN1c1nc(-c2ccc(Cl)c(Cl)c2)cc(C(F)(F)F)n1 (stereo unspecified) | – | 13.78 |
| CCN(Cc1cccc(F)c1)C1CCS(=O)(=O)C1 (stereo unspecified) | -4.951 | – |
| O=C(CCn1cccn1)Nc1cncc(Br)c1O | -6.766 | – |
| Cc1nc(C)c(C(=O)NCc2ncoc2C)s1 | -1.836 | – |
| CCc1noc(CC)c1CNC(=O)Nc1cccc([S+](C)[O-])c1 (stereo unspecified) | – | 5.882 |
| O=C1c2ccc(F)cc2C(=O)N1Cc1ccccn1 | -3.473 | – |

| SMILES | Percent Effect (50 µM) [%] | Percent Effect (10 µM) [%] |
| --- | --- | --- |
| Cc1nn(C)c2c(NCCCn3cccn3)nc(C(C)C)nc12 | – | 10.17 |
| NCc1ccc(C(=O)N2CCN(C3CC3)C(=O)C2)cc1 | 8.158 | – |
| COC[C@@H]1CCC[C@]12CN(Cc1ccco1)CCO2.O=C(O)C(F)(F)F | – | -8.533 |
| COCCNc1nc(-c2ccc(S(N)(=O)=O)cc2)cs1 | 33.23 | – |
| CCN(CC)CC(N)=O | -6.066 | – |
| Cc1ccc(CN(CC(=O)N2CCNC2=O)C(C)C)s1 | -25.32 | – |
| OCCNCCNCc1ccc(-c2ccccc2)o1 | 1.266 | – |
| COc1ccc(F)cc1C(=O)N1CCC(CN)CC1 | -0.7009 | – |
| Nc1ccnn1-c1ccccn1 | -4.085 | – |
| COc1ccc(N2Cc3nc(N)ncc3C2=O)cc1 | – | 9.612 |
| Cc1cccc(C)c1OCC(=O)N1CCOCC1c1ncon1 (stereo unspecified) | – | 56.8 |
| COc1ncccc1-c1cccc(C#N)n1 | 5.499 | – |
| Cn1ncc(C(=O)N2CCOCC2)c1Cl | – | 29.02 |
| Cc1ccc(CN(C)C(=O)Cn2cnnn2)o1 | 88.2 | – |
| COCC(N)c1ccccc1 (stereo unspecified) | 3.787 | – |
| CSCc1ccc(C(=O)N2CC(CC(N)=O)C2)cc1 | -6.52 | – |
| COc1ccc(C(=O)NCc2cnn(C)c2C)o1 | -4.523 | – |
| CNc1cc(OC)ccn1 | -16.02 | – |
| CN(CC1CCOCC1)C(=O)c1ccc(CN)cc1 | 0.3864 | – |
| Cc1cc(S(=O)(=O)N[C@@H]2CCOC[C@H]2O)n(C)n1 | 15.92 | – |

Source: ChEMBL document CHEMBL3988442, “University of Dundee, Small-Polar-MMV Screening Library” (2021)
